Sampled rows, rich in hits. Any-hit rate of the full collection: about 10%.
LMNA splice mod – qHTS Assay for Modulators of Lamin A Splicing; HeLa LMNA splicing GFP/RFP minigene ratio, 48 h; Potency, µM (series often up to 46.1 µM), without a hit: at the highest dose ratio change, negative = inhibition, hits mostly inhibitors; hit rate 0.01% among 200,000; AID 1487, 2009; active = well fitted inhibition curve with a large enough effect in the signal ratio, with a control signal flat, not every such curve was filed as active; inconclusive = small, poorly fitted or top-dose-only effect, or effect the other way, or a change in a side signal; the % refers to the signal ratio; also: potency is read from the fitted curve at half-maximal effect
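S3 HeLa stable clones carrying a lamin A-EGFP splicing minigene plus DsRed2 were seeded at 600 cells/well in Opti-MEM with 2% FBS, pin-dosed and incubated 48 h at 37°C. Acumen cytometry (488 nm) gave the GFP/RFP total-intensity ratio.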
ALDH1A1 block – qHTS Assay for Inhibitors of Aldehyde Dehydrogenase 1 (ALDH1A1); Purified ALDH1A1, NADH fluorescence, propionaldehyde substrate; hit rate 7.3% among 220,000; Potency, µM (highest dose often 75.3 µM), for inactives: top-dose activity, negative = inhibition, hits mostly inhibitors;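 also: potency is read from the fitted curve at half-maximal effect; plate controls were no enzyme wells and a reference inhibitor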
HPGD inh – qHTS Assay for Inhibitors of HPGD (15-Hydroxyprostaglandin Dehydrogenase); purified HPGD, NADH fluorescence kinetic, PGE2 substrate; Potency, µM, inactives show top-dose activity change, negative = inhibition, most hits filed as inhibitors; hit rate 4.3% among 150,000; also: potency is read from the fitted curve at half-maximal effect
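20 nM HPGD preincubated 15 min at room temperature with compound in 50 mM Tris-HCl pH 8, 0.01% Tween 20. Started with 1 mM NAD+ and 30 uM prostaglandin E2; NADH fluorescence (360/450 nm) read 5 times over 30-s intervals, last minus first.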
PNC assembly inh – High Content Assay for Compounds that inhibit the Assembly of the Perinucleolar Compartment. hit rate 3.1% among 140,000. activity change (PNC), negative = inhibition, % at 10 µM. PC3M PTB-GFP, PNC prevalence imaging, 16 h; stronger effect = lower value. AID 2417, 2010;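 active = readout at or below -70, meaning at least 70% loss of cells showing the perinucleolar compartment, a nuclear body marking cancer cells; inconclusive = readout between -30 and a set limit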;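 also: plate controls were DMSO wells for no effect and camptothecin positive control wells for full effect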
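PC3M cells stably expressing PTB-GFP, 750–1000 cells/well, treated 16 h at 37 °C with compound (23 nl of library stock), in duplicate. After paraformaldehyde fixation and Hoechst stain, imaged at 20x; PNC prevalence scored by image analysis.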
12-hLO inh – qHTS Assay for Inhibitors of 12-hLO (12-human lipoxygenase); Polyunsaturated fatty acid lipoxygenase ALOX12 (Homo sapiens), P18054; purified 12-hLO, xylenol orange hydroperoxide absorbance; Potency, µM (top dose mostly 57.1 µM), for the others: top-dose activity change, negative = inhibition, usual class: inhibitors; hit rate 0.12% among 150,000; AID 1452, 2008; active = well fitted inhibition curve with a large enough effect; inconclusive = small, poorly fitted or top-dose-only effect; also: potency is read from the fitted curve at half-maximal effect; nearly all actives have a fitted effect of over 55% in size
Target sequence (P18054 whole entry, looked up): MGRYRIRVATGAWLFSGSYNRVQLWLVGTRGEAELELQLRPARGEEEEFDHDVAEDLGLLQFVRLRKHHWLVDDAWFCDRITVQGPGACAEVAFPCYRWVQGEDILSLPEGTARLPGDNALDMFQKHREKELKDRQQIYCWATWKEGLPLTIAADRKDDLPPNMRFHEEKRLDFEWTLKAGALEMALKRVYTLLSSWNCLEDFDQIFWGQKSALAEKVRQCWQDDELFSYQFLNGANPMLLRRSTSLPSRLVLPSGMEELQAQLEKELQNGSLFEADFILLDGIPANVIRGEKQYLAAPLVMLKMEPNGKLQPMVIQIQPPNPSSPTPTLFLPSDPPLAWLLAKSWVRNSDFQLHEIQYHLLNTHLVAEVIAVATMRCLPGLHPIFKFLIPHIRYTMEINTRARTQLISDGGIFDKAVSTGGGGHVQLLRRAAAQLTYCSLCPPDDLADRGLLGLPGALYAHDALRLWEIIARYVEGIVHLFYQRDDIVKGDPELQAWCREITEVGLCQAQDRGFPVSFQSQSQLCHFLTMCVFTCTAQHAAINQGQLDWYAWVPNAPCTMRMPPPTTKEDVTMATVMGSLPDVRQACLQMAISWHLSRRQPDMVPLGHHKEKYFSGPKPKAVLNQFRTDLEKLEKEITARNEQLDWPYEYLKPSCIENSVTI
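Purified human 12hLO (150 nM), preincubated 15 min with compound, then 40 uM arachidonic acid for 30 min, room temperature, Hepes pH 7.0 with 0.01% Triton X-100. Hydroperoxide detected by ferrous iron/xylenol orange; 573/405 nm absorbance ratio gives reaction progress.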
The depositor's hits bear a star; [ ] = another dose, or the depositor's remark. Unless noted, calls follow the shape of the dose curve; as a rule, active = well fitted inhibition curve with a large enough effect (not every such curve was filed as active); inconclusive = small, poorly fitted or top-dose-only effect, or another doubt; inactive = no such curve, though single readings can be large or run the other way. Unless noted, % is scaled to controls: 0 for no effect and ±100 for the full control effect.

For O=C(NCCC1=CCCCC1)C1CCN(S(=O)(=O)c2cccs2)CC1 the results were LMNA splice mod 18.1%, ALDH1A1 block 12.6µM*, HPGD inh -1.8%, PNC assembly inh inconclusive and 12-hLO inh -6.6%.
For CC(C)=NO[C@@H](C)c1cn([C@@H]2COC[C@@H]2O)nn1 the results were ALDH1A1 block 15.1%[13.5 µM].
For COC(=O)c1cc(C(=O)NCc2ccccc2)c(=O)[nH]c1C the results were LMNA splice mod -10.1%[46 µM] and ALDH1A1 block inconclusive.
`COc1ccc(CC(=O)NCc2nnc(SCc3ccc([N+](=O)[O-])cc3)n2C)cc1` gave LMNA splice mod -11.8%[46 µM] and ALDH1A1 block -5.0%.
Screening NC1=NC(=O)/C(=C/c2cn(CCC(=O)O)nc2-c2ccc(Cl)cc2)S1 returned LMNA splice mod -4.2%, ALDH1A1 block 25.1%, HPGD inh 12.6µM*, PNC assembly inh 3.8 and 12-hLO inh -8.3%.
For COC(=O)c1sccc1NC(=O)c1c(-c2ccccc2)noc1C the results were LMNA splice mod inconclusive, ALDH1A1 block 8.91µM*, HPGD inh -18.3%, PNC assembly inh -9.9 and 12-hLO inh 0.1%.
Screening COc1ccc(NC(=O)C2CC2)cc1NS(=O)(=O)c1ccc(F)cc1 returned LMNA splice mod -0.5%, ALDH1A1 block 9.9%, HPGD inh -16.4%, PNC assembly inh -23.8 and 12-hLO inh -0.2%.
O=C(COC(=O)CN1C(=O)c2ccccc2C1=O)Nc1ccc(S(=O)(=O)N2CCCC2)cc1 was read as LMNA splice mod 5.8%, ALDH1A1 block inconclusive, HPGD inh -1.9%, PNC assembly inh -3.7 and 12-hLO inh 6.2%.
For O=C(COc1cc(F)ccc1[N+](=O)[O-])Nc1ccc(N2CCOCC2)cc1 the results were ALDH1A1 block 12.6µM*.
CCn1ccnc1CN(C)Cc1cn(-c2cccc(C)c2)nc1-c1cccc(F)c1 was read as LMNA splice mod 13.0%[46 µM] and ALDH1A1 block 20µM*.
Screening COc1ccc(-c2ccc(-c3cc(=O)oc4cc(C)cc(C)c34)cc2)cc1 returned ALDH1A1 block inconclusive, HPGD inh -21.4% and 12-hLO inh 1.0%[0.00818 µM].
`CCOC(=O)c1c(/N=C/c2cc([N+](=O)[O-])ccc2O)sc(C)c1C` gave LMNA splice mod -14.6%, ALDH1A1 block 20µM*, HPGD inh -11.3%, PNC assembly inh -11.9 and 12-hLO inh -21.1%.
Screening CCOc1cc(C=O)cc(Br)c1OCC(N)=O returned ALDH1A1 block 7.94µM*.
Screening Cc1ccc(N2C(=O)[C@@H]3[C@H](C2=O)[C@H]2C=C(C(=O)c4ccccc4)C=CN2[C@@H]3C(=O)c2ccc(Cl)cc2)cc1 returned LMNA splice mod -3.1%, ALDH1A1 block 25.1µM*, HPGD inh 39.8µM*, PNC assembly inh inconclusive and 12-hLO inh 0.2%.
CC(=O)c1ccc(NC(=O)C(C)OC(=O)c2ccc(NS(=O)(=O)c3ccc(F)c(F)c3)cc2)cc1 (centres undefined) was read as LMNA splice mod inconclusive, ALDH1A1 block -10.6%, HPGD inh -11.4%, PNC assembly inh -100.2* and 12-hLO inh -7.5%.
Screening CCc1ccc(NC(=O)c2cnn(-c3c(C)cccc3C)c2C2CCNCC2)cc1 returned LMNA splice mod -9.8%[46 µM].
`c1ccc(-n2nnnc2SCc2cn3cccnc3n2)cc1` gave LMNA splice mod -1.8%, ALDH1A1 block inconclusive, HPGD inh inconclusive, PNC assembly inh -4.2 and 12-hLO inh 1.7%.
`COc1ccc(C2NC(=S)NC(C)=C2C(=O)Nc2ccccn2)cc1OC` (centres undefined) gave LMNA splice mod -7.4%, ALDH1A1 block 4.8%, HPGD inh -3.5%, PNC assembly inh inconclusive and 12-hLO inh -3.4%.

Screening data: PubChem, National Center for Advancing Translational Sciences (NCATS)
